Source: PubChem BioAssay (NCI)
This is part of a sample that, as a whole, favours compounds with a hit. Of some 83,000 tested, about 20% had one in any assay.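 Percent growth is the endpoint: 0 to 100 indicates growth inhibition (40 means 60% inhibition), 0 means no net growth, and negative values indicate cell death.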 The source made the active and inactive calls. The calls were made as follows: active = growth percent below 10; inactive = the rest.

These molecules were tested on HL-60(TB) leukemia (assay: NCI-60 one-dose screen, 48 h (100 = growth as untreated, 0 = no growth, -100 = all killed)). Conditions: 10 µM unless noted.

Structure (SMILES) | growth
N/C(=N\c1nc2ccccc2s1)NC(=O)Nc1cccc(Cl)c1 | 3.43% (active)
CCCc1cccc(CCC)c1O | 105% (inactive)
COc1ccc(OC)c(CCn2cncc2-c2c[nH]c3ccccc23)c1 | 80.8% (inactive)
COc1ccccc1C(=O)/C=C/c1ccccc1 | 77% (inactive)
O=C(c1ccc(Cl)cc1)N1CCCCC1 | 98.7% (inactive)
Cc1cn2c(/C=C3/C(=O)Nc4c3ccc3ccccc43)c(C(F)(F)F)nc2s1 | 1.47% (active)
COc1cc2cc3cc4cc(OC)c(OC)cc4c(C)[n+]3cc2cc1OC (tested in a mixture with another compound) | 33% (inactive)
C=Cc1nn2c(CCC(=O)c3nc4ccccc4[nH]3)nnc2s1 | 104% (inactive)
COc1ccc2c(c1)C(=O)c1c-2c(=O)n(CCCN(C)C)c2cc(OC)c(OC)cc12 | 74.8% (inactive)
N=C(N)c1ccc(OCCSCCOc2ccc(C(=N)N)cc2)cc1 | 77.9% (inactive)
COc1ccc(S(=O)(=O)N(C(C)=O)c2ccccc2/C=C/c2cc[n+]([O-])cc2)cc1 | -27.6% (active)
CN(C)c1ccc(/C=C/c2sc3ccc4ccccc4c3[n+]2C)cc1 | -41.8% (active)
N/C(=N\c1nc2ccccc2s1)NC(=NC1CCCCC1)NC1CCCCC1 | -36.3% (active)
CCc1n(Cc2ccc3ccccc3c2)c2ccccc2[n+]1Cc1ccc2ccccc2c1 | 14.3% (inactive)
CCOC(=O)C(CSC(c1ccccc1)(c1ccccc1)c1ccccc1)NC(=O)C(CSC(c1ccccc1)(c1ccccc1)c1ccccc1)NC(c1ccccc1)(c1ccccc1)c1ccccc1 (configuration not stated) | 118% (inactive)
O=[N+]([O-])c1ccc(NC(=S)N/N=C/c2cc3ccccc3n3nnnc23)cc1 | 27.4% (inactive)
N=C(N)c1ccc(-c2ccc(-c3ccc(Cl)cc3)s2)s1 | -58.6% (active)
COc1ccc(-c2nnc(N3CCN(C(=O)CN4CCN(c5ccc(OC)cc5)CC4)CC3)nc2-c2ccc(OC)cc2)cc1 | -71.6% (active)
c1ccc(CCSc2ncnc3nc[nH]c23)cc1 | 74.7% (inactive)
CCOC(=O)c1c2c(c(C)n1Cc1ccccc1)-c1nc(N)ncc1CC2 | 96.2% (inactive)
N#C/C(=C\c1c(-c2ccccc2)[nH]c2ccccc12)S(=O)(=O)c1ccccc1 | -4.39% (active)
CCN1CCN(c2ccc(Nc3cc(-c4cccnc4Nc4c(Cl)c(OC)cc(OC)c4Cl)ncn3)cc2)CC1 | 56% (inactive)
Cc1cc(SCc2ccccc2)nc(N)n1 | 119% (inactive)
CC1(C(=O)O)CCC(N)(C(=O)O)C1(C)C (configuration not stated) | 101% (inactive)
COc1ccc2nc(-c3ccccc3)cc(C(C)=O)c2c1 | 84.8% (inactive)
COc1cc(COC(=O)CCCCC[P+](c2ccccc2)(c2ccccc2)c2ccccc2)c(OC)c2c1OCO2 | -9.81% (active)
CCCCCCC/C(=N\N=C(N)N)c1ccc(O)cc1 | 6.11% (active)
